Values joined by “and” are separate entries in the source; they are usually repeats but may differ in a detail not shown here. Equal values may be shown once. The campaign covered roughly 5,500 compounds. About 2,000 (36%) were called active. Not shown: some 18% with an inconclusive outcome. Cut-off read from the data, not from the text of the source: active = normalized growth mostly below about 0.91 (no sharp cut-off); inconclusive = no clear call, values can overlap the other calls; inactive = mostly above about 0.92. The list shows a part of the results.
Experiment: chemical genetic growth profiling, strain panel (AID 1159580);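 note: tested at 20 µM; growth read once vehicle control cultures reached saturation at 30 °C; 1 = growth at the plate median or of vehicle wells; lower values mean less growth of the strain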
Conditions: growth OD

Measured: normalized growth

O=C1N=C(O)CN1/N=C\c1ccc(-c2ccc([N+](=O)[O-])cc2)o1
inactive: S. cerevisiae deletion strains, locus YJR075W, strain HOC1, active compounds read low 1.03 and 0.99 | S. cerevisiae deletion strains, locus YKL009W, strain mrt4, active compounds read low 1.04 | S. cerevisiae deletion strains, locus YKL068W, active compounds read low 1.03 | S. cerevisiae deletion strains, locus YKL085W, strain MDH1 (second series), active compounds read low 1.02 | S. cerevisiae deletion strains, locus YKL085W, strain MDH1, active compounds read low 1.02 | S. cerevisiae deletion strains, locus YKL160W, strain elf1, active compounds read low 0.994 | S. cerevisiae deletion strains, locus YKL190W, strain CNB1, active compounds read low 1.02 | S. cerevisiae deletion strains, locus YKR001C, strain vps1, active compounds read low 1.03 | S. cerevisiae deletion strains, locus YKR026C, strain gcn3, active compounds read low 0.99 | S. cerevisiae deletion strains, locus YKR091W, strain srl3, active compounds read low 0.98 | S. cerevisiae deletion strains, locus YLL001W, strain dnm1, active compounds read low 1 | S. cerevisiae deletion strains, locus YLL026W, active compounds read low 0.997 | S. cerevisiae deletion strains, locus YLL041C, strain sdh2, active compounds read low 0.97 | S. cerevisiae deletion strains, locus YLR027C, strain aat2, active compounds read low 0.988 | S. cerevisiae deletion strains, locus YLR039C, strain RIC1, active compounds read low 1.05 | S. cerevisiae deletion strains, locus YLR058C, strain SHM2, active compounds read low 1.02 | S. cerevisiae deletion strains, locus YLR102C, strain apc9, active compounds read low 1.03 | S. cerevisiae deletion strains, locus YLR113W, strain HOG1, active compounds read low 1.02 | S. cerevisiae deletion strains, locus YLR221C, strain rsa3, active compounds read low 0.994 | S. cerevisiae deletion strains, locus YLR258W, strain gsy2, active compounds read low 0.994 | S. cerevisiae deletion strains, locus YLR262C, strain YPT6 (second series), active compounds read low 0.933 | S. cerevisiae deletion strains, locus YLR262C, strain YPT6, active compounds read low 1.05 | S. cerevisiae deletion strains, locus YLR268W, strain sec22, active compounds read low 1.01 | S. cerevisiae deletion strains, locus YLR320W, strain mms22, active compounds read low 0.966 | S. cerevisiae deletion strains, locus YLR330W, strain CHS5, active compounds read low 1.02 | S. cerevisiae deletion strains, locus YLR342W, strain FKS1 (second series), active compounds read low 1 | S. cerevisiae deletion strains, locus YLR342W, strain FKS1, active compounds read low 0.986 | S. cerevisiae deletion strains, locus YLR357W, strain rsc2, active compounds read low 0.931 | S. cerevisiae deletion strains, locus YLR370C, strain arc18, active compounds read low 0.985 | S. cerevisiae deletion strains, locus YLR371W, strain rom2, active compounds read low 1.02 | S. cerevisiae deletion strains, locus YLR384C, strain iki3, active compounds read low 0.974 | S. cerevisiae deletion strains, locus YLR418C, strain cdc73, active compounds read low 1.02 | S. cerevisiae deletion strains, locus YML016C, strain PPZ1, active compounds read low 1.02 | S. cerevisiae deletion strains, locus YML032C, strain rad52, active compounds read low 1.03 | S. cerevisiae deletion strains, locus YML120C, strain ndi1, active compounds read low 0.988 | S. cerevisiae deletion strains, locus YML124C, strain tub3, active compounds read low 1.03 | S. cerevisiae deletion strains, locus YMR058W, strain fet3, active compounds read low 0.972 | S. cerevisiae deletion strains, locus YMR078C, strain ctf18, active compounds read low 1.04 | S. cerevisiae deletion strains, locus YMR125W, strain sto1, active compounds read low 0.974 | S. cerevisiae deletion strains, locus YMR129W, active compounds read low 0.98 | S. cerevisiae deletion strains, locus YMR205C, strain PFK2, active compounds read low 0.996 | S. cerevisiae deletion strains, locus YMR223W, strain ubp8, active compounds read low 1.02 | S. cerevisiae deletion strains, locus YMR231W, strain pep5, active compounds read low 0.993 | S. cerevisiae deletion strains, locus YMR263W, strain SAP30, active compounds read low 1.02 and 0.999 | S. cerevisiae deletion strains, locus YMR307W, strain GAS1, active compounds read low 1.05 | S. cerevisiae deletion strains, locus YNL067W, strain RPL9B, active compounds read low 1.02 | S. cerevisiae deletion strains, locus YNL071W, strain lat1, active compounds read low 0.978 | S. cerevisiae deletion strains, locus YNL128W, strain TEP1, active compounds read low 1.04 and 1.01 | S. cerevisiae deletion strains, locus YNL153C, strain GIM3, active compounds read low 1.01 and 1.03 | S. cerevisiae deletion strains, locus YNL175C, strain NOP13, active compounds read low 1.01 | S. cerevisiae deletion strains, locus YNL183C, strain NPR1, active compounds read low 0.96 | S. cerevisiae deletion strains, locus YNL197C, strain WHI3, active compounds read low 1.03 | S. cerevisiae deletion strains, locus YNL209W, strain ssb2, active compounds read low 0.979 | S. cerevisiae deletion strains, locus YNL224C, strain SQS1, active compounds read low 0.998 | S. cerevisiae deletion strains, locus YNL233W, strain BNI4, active compounds read low 1.01 | S. cerevisiae deletion strains, locus YNL248C, strain rpa49, active compounds read low 0.974 | S. cerevisiae deletion strains, locus YNL250W, strain rad50, active compounds read low 1.06 | S. cerevisiae deletion strains, locus YNL271C, strain bni1, active compounds read low 1.02 | S. cerevisiae deletion strains, locus YNL298W, strain CLA4, active compounds read low 1.05 | S. cerevisiae deletion strains, locus YNL307C, strain MCK1, active compounds read low 1.02 | S. cerevisiae deletion strains, locus YNL322C, strain KRE1 (second series), active compounds read low 0.976 | S. cerevisiae deletion strains, locus YNL322C, strain KRE1, active compounds read low 1.03 and 0.967 | S. cerevisiae deletion strains, locus YNR049C, strain mso1, active compounds read low 0.988 | S. cerevisiae deletion strains, locus YNR052C, strain pop2, active compounds read low 1.03 | S. cerevisiae deletion strains, locus YOL006C, strain TOP1, active compounds read low 1.02 | S. cerevisiae deletion strains, locus YOL012C, strain htz1 0.991 | S. cerevisiae deletion strains, locus YOL147C, strain pex11, active compounds read low 1.03 | S. cerevisiae deletion strains, locus YOR001W, strain rrp6, active compounds read low 1.02 | S. cerevisiae deletion strains, locus YOR061W, strain CKA2, active compounds read low 1.02 | S. cerevisiae deletion strains, locus YOR069W, strain VPS5, active compounds read low 1.01 | S. cerevisiae deletion strains, locus YOR070C, strain gyp1, active compounds read low 0.996 | S. cerevisiae deletion strains, locus YOR080W, strain dia2, active compounds read low 0.989 | S. cerevisiae deletion strains, locus YOR083W, strain WHI5 (second series), active compounds read low 1.03 | S. cerevisiae deletion strains, locus YOR083W, strain WHI5, active compounds read low 0.977 | S. cerevisiae deletion strains, locus YOR106W, strain vam3, active compounds read low 0.972 | S. cerevisiae deletion strains, locus YOR136W, strain idh2, active compounds read low 1.03 | S. cerevisiae deletion strains, locus YOR144C, strain elg1, active compounds read low 1.03 | S. cerevisiae deletion strains, locus YOR184W, strain ser1, active compounds read low 1.04 | S. cerevisiae deletion strains, locus YOR231W, strain MKK1, active compounds read low 1.03 | S. cerevisiae deletion strains, locus YOR265W, strain rbl2, active compounds read low 0.986 | S. cerevisiae deletion strains, locus YOR270C, strain vph1, active compounds read low 0.911 | S. cerevisiae deletion strains, locus YOR290C, strain snf2, active compounds read low 0.961 | S. cerevisiae deletion strains, locus YOR316C, strain cot1, active compounds read low 1.02 | S. cerevisiae deletion strains, locus YPL051W, strain arl3, active compounds read low 0.999 | S. cerevisiae deletion strains, locus YPL055C, strain LGE1, active compounds read low 1.02 | S. cerevisiae deletion strains, locus YPL078C, strain atp4, active compounds read low 0.973 | S. cerevisiae deletion strains, locus YPL106C, strain sse1, active compounds read low 0.981 | S. cerevisiae deletion strains, locus YPL240C, strain hsp82, active compounds read low 0.993 | S. cerevisiae deletion strains, locus YPL241C, strain CIN2, active compounds read low 1.02 and 1 | S. cerevisiae deletion strains, locus YPL256C, strain CLN2, active compounds read low 1 | S. cerevisiae deletion strains, locus YPR119W, strain clb2, active compounds read low 1.02 | S. cerevisiae deletion strains, locus YPR141C, strain kar3, active compounds read low 1.04 | S. cerevisiae deletion strains, locus YPR163C, strain tif3, active compounds read low 1.03 | S. cerevisiae deletion strains, locus YPR167C, strain met16, active compounds read low 1.04 | S. cerevisiae deletion strains, strain wtn01, active compounds read low 1.03 | S. cerevisiae strains, strain wild type, active compounds read low 1.02

From PubChem BioAssay AID1159580 (chemical genetic matrix, 2015)
